CIT2 TOR yeast: alters CIT2-GFP fluorescence in TOR pathway yeast screen | 320,000 compounds, 0.065% hits | GFP response vs DMSO, % at 10 µM | AID 2029 | S. cerevisiae CIT2-GFP strain, flow cytometry, 3 h; 100 means same as DMSO wells;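 active = GFP response relative to DMSO above a set limit, near the screen mean plus 3 SD, cut at about 150% in these data; inconclusive = Fewer than 70 cells measured for a yeast strain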;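 note: ratio of well median GFP fluorescence to mean of DMSO wells on the plate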
RPL19A TOR yeast: modulators of TOR pathway RPL19A-GFP in S. cerevisiae; S. cerevisiae RPL19A-GFP strain, flow cytometry, 3 h; stronger effect = lower value; 330,000 compounds, 0.3% hits; percent response vs DMSO, % at 10 µM; AID 2025;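 active = percent response vs DMSO below 50%; inconclusive = fewer than 70 events counted for the yeast strain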;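 note: median channel GFP fluorescence of the barcoded RPL19A-GFP strain; ratio of sample median GFP to plate DMSO average so 100% = DMSO; lower means less RPL19A-GFP as with rapamycin TOR inhibition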
AGP1 TOR yeast: alters AGP1-GFP fluorescence in TOR pathway yeast screen; S. cerevisiae AGP1-GFP multiplex flow cytometry, 3 h; GFP as percent of DMSO wells; GFP response vs DMSO, % at 10 µM; 320,000 compounds, 0.02% hits; AID 2066;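 active = GFP response relative to DMSO above a set limit, near screen average plus 3 SD, cut at about 150% in these data; inconclusive = fewer than 70 cells counted for the yeast strain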;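 note: median GFP channel fluorescence of the gated AGP1 strain per well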
LAP4 TOR yeast: alters LAP4-GFP fluorescence in TOR pathway yeast screen. AID 2023. GFP response vs DMSO, % at 10 µM. 320,000 compounds, 0.34% hits. S. cerevisiae LAP4-GFP multiplex, flow cytometry GFP, 3 h; median GFP as percent of DMSO wells;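 active = GFP response vs DMSO above a set limit, about the screen mean plus 3 SD, cut at about 150% in these data; inconclusive = under 70 cell events counted for the yeast strain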
DSG3 Ab inh: inhibitors of pemphigus antibody binding to human desmoglein-3. P32926. DSG3-coupled beads, scFv-anti-DSG3-GFP binding, flow cytometry; stronger effect = lower value. binding (percent of control), % at 10 µM. 310,000 compounds, 0.48% hits;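 active = binding more than 3 SD below its plate's average and above zero; inconclusive = below that plate limit but binding exactly zero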
Target sequence (P32926 whole entry, looked up): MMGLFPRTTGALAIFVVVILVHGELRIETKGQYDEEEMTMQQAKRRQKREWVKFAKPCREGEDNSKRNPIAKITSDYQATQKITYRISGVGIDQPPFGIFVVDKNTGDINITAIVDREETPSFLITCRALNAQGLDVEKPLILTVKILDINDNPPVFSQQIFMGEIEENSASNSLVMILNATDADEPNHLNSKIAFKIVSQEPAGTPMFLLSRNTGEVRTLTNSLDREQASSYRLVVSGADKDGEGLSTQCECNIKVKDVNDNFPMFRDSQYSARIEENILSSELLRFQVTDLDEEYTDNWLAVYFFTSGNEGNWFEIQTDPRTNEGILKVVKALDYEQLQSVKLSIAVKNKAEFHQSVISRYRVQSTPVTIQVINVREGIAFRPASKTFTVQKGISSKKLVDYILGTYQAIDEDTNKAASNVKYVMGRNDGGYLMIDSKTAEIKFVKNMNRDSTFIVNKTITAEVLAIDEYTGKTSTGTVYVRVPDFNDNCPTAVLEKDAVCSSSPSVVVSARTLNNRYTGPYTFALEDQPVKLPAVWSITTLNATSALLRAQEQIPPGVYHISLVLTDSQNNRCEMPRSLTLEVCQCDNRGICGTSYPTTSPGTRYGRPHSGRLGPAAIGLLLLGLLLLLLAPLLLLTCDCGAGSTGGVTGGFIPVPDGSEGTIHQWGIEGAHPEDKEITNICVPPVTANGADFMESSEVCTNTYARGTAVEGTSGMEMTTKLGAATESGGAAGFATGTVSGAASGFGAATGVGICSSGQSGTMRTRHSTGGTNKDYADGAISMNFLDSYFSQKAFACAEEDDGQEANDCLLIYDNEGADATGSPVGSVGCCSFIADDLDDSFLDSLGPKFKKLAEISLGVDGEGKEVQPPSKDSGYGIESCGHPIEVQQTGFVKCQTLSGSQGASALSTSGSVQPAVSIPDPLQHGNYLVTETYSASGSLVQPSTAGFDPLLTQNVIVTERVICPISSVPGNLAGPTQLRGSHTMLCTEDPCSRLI
MEP2 TOR yeast: yeast TOR pathway MEP2-GFP modulation; 330,000 compounds, 0.51% hits; GFP response vs DMSO, % at 10 µM; S. cerevisiae MEP2-GFP strain, flow cytometry GFP, 3 h; 100% = DMSO control level; AID 2016;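 active = GFP response versus DMSO above a set limit, roughly screen mean plus 3 SD, cut at about 180% in these data; inconclusive = fewer than 70 cells counted for a yeast strain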;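 note: median GFP fluorescence of the barcode-gated MEP2-GFP cells per well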
* hit, by the source's call; [ ] = remark or other dose. Most compounds without a hit are left out; they make up all but 1.2% or so of the library.

For O=C(NCCc1ccccc1)C(c1ccc(F)cc1)N(C(=O)c1csnn1)C1CC1 (configuration not stated) the results were CIT2 TOR yeast inconclusive, RPL19A TOR yeast 28.1*[may fluoresce violet], AGP1 TOR yeast inconclusive, LAP4 TOR yeast 57.5, DSG3 Ab inh 94.2 and MEP2 TOR yeast 201.2*[may fluoresce violet].
CN1C=CC=C/C1=C1\SC(=S)N(N)C1=O was read as CIT2 TOR yeast inconclusive, RPL19A TOR yeast 43.6*[may fluoresce violet], AGP1 TOR yeast inconclusive, LAP4 TOR yeast 68.1 and MEP2 TOR yeast 292.8*[may fluoresce violet].
O=[N+]([O-])c1ccc(CSc2ccc(-c3ccccn3)nn2)cc1 was read as CIT2 TOR yeast 97.0, RPL19A TOR yeast 98.7, AGP1 TOR yeast 97.0, LAP4 TOR yeast 115.5, DSG3 Ab inh 82.6* and MEP2 TOR yeast 98.7.
Screening CC1(C)CN(c2ccc(Br)cc2)C(=O)[C@H]1CC(=O)Nc1ccccc1 returned DSG3 Ab inh 102.9.
`COc1ccc(CNC(=O)CCC(=O)Nc2nnc(C(F)(F)F)s2)cc1` gave CIT2 TOR yeast 160.7*[may fluoresce green], RPL19A TOR yeast 95.1, AGP1 TOR yeast 119.3, LAP4 TOR yeast 104.1, DSG3 Ab inh 105.5 and MEP2 TOR yeast 103.1.
For CC[n+]1c(/C=C/N(C)c2ccccc2)oc2ccc(Cl)cc21 the results were CIT2 TOR yeast 99.5, RPL19A TOR yeast 106.5, AGP1 TOR yeast 103.4, LAP4 TOR yeast 89.2, DSG3 Ab inh 166.6 and MEP2 TOR yeast 100.2.
For CCc1cc2ccc(C)cc2nc1SCC(=O)Nc1cc(C)on1 the results were CIT2 TOR yeast 99.9, RPL19A TOR yeast 98.5, AGP1 TOR yeast 100.2, LAP4 TOR yeast 99.5, DSG3 Ab inh 111.8 and MEP2 TOR yeast 104.5.
For CCCOc1ccccc1-c1nc2c([nH]1)c(=O)[nH]c(=O)n2C the results were CIT2 TOR yeast inconclusive, RPL19A TOR yeast 65.1, AGP1 TOR yeast 26.6, LAP4 TOR yeast 95.1, DSG3 Ab inh 117.2 and MEP2 TOR yeast 185.7*[may fluoresce violet].
For Cc1[nH]c2ccccc2c1CN1CCC(CO)(Cc2ccccc2)CC1 the results were CIT2 TOR yeast inconclusive, RPL19A TOR yeast 42.4*[may fluoresce violet], AGP1 TOR yeast 14.4, LAP4 TOR yeast 68.4, DSG3 Ab inh 102.5 and MEP2 TOR yeast 132.6.
Screening COc1ccc(-c2cn3ccccc3n2)cc1 returned CIT2 TOR yeast 105.9, RPL19A TOR yeast 98.3, AGP1 TOR yeast 98.8, LAP4 TOR yeast 98.7, DSG3 Ab inh 96.4 and MEP2 TOR yeast 100.6.
`COc1ccccc1CN(C)C(=O)c1ccc(S(=O)(=O)NCc2ccco2)cc1` gave CIT2 TOR yeast 98.7, RPL19A TOR yeast 103.1, AGP1 TOR yeast 110.5, LAP4 TOR yeast 96.8, DSG3 Ab inh 95.0 and MEP2 TOR yeast 100.5.
`CCOc1ccc2noc3c2c1C(=O)c1ccccc1-3` gave CIT2 TOR yeast 121.2, RPL19A TOR yeast 92.2, AGP1 TOR yeast 103.2, LAP4 TOR yeast 246.9*, DSG3 Ab inh 122.5 and MEP2 TOR yeast 163.1.
Screening COc1ccc(C(=O)NC2CCN(CC(=O)NCc3ccccc3)CC2)cc1 returned CIT2 TOR yeast inconclusive, RPL19A TOR yeast 60.5, AGP1 TOR yeast 62.8, LAP4 TOR yeast 93.7, DSG3 Ab inh 132.5 and MEP2 TOR yeast 505.5*[may fluoresce violet].
`CCOc1ncccc1C(=O)NNC(=O)c1ccccc1-n1cccc1` gave CIT2 TOR yeast 94.0, RPL19A TOR yeast 102.4, AGP1 TOR yeast 101.2, LAP4 TOR yeast 97.0, DSG3 Ab inh 103.0 and MEP2 TOR yeast 103.8.
Screening Cc1ccc(OC(C)C(=O)N2CCN(c3ccccn3)CC2)cc1 (configuration not stated) returned DSG3 Ab inh 163.3.
COc1cc2cncc(Cc3ccc(Cl)cc3)c2cc1OC was read as CIT2 TOR yeast 93.9, RPL19A TOR yeast 100.1, AGP1 TOR yeast 105.6, LAP4 TOR yeast 99.2 and MEP2 TOR yeast 104.5.
For Cc1cnc(C(=O)N2CCN(S(=O)(=O)c3ccc(F)c(F)c3F)CC2)cn1 the results were CIT2 TOR yeast 100.5, RPL19A TOR yeast 99.2, AGP1 TOR yeast 95.6, LAP4 TOR yeast 96.2, DSG3 Ab inh 98.8 and MEP2 TOR yeast 94.9.
COCCCNC(=O)/C(C#N)=C/c1c(N2CCN(C)CC2)nc2ccccn2c1=O was read as CIT2 TOR yeast 104.6, RPL19A TOR yeast 102.1, AGP1 TOR yeast 98.9, LAP4 TOR yeast 92.4, DSG3 Ab inh 112.4 and MEP2 TOR yeast 102.1.
